# Source: PubChem (National Center for Advancing Translational Sciences (NCATS))
# IMPase cell inh: qHTS Assay for Identifying the Cell-Membrane Permeable IMPase Inhibitors. 120,000 tested, under 10 active. AID 901, 2007. Inositol monophosphatase 1 (Rattus norvegicus), P97697. inhibition (IP1 accumulation), % at 46.1 µM. CHO-M1 cells, IP1 accumulation, HTRF TR-FRET ratio; active means well fitted curve in the direction sought with a large enough effect in the signal ratio, not every such curve was filed as active; inconclusive means small, poorly fitted or top-dose-only effect, or a change in a side signal; inactive means no such curve, though single readings can be large or run the other way; the % refers to the signal ratio;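 further: cells stimulated with carbachol in lithium chloride buffer; plate controls were DMSO basal wells for no effect and reference inhibitor wells for full effect; higher means more IMPase inhibition seen as more IP1 and lower FRET ratio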
#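 In this qHTS, compounds (final up to 46 uM) act on CHO-M1 cells that are then activated through the M1 receptor with carbachol, in pH 7.4 buffer containing 50 mM LiCl, for 30 min. IP1 accumulation is quantified by the IP-One immunoassay.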
# NPSR antagonist: qHTS Assay for Antagonists of the Neuropeptide S Receptor: cAMP Signal Transduction; Q6W5P4; CHO-NPSR cells, cAMP TR-FRET, antagonist mode; Potency, µM (top dose mostly 38.3 µM), inactives show at the top dose activity change, negative = inhibition, most hits filed as inhibitors; 220,000 compounds, 1% hits; AID 1461, 2008; further: potency means the concentration at half of the fitted maximal effect; on the % scale 0 is the no-effect control and ±100 the full control effect; nearly all actives have a fitted effect of over 50% in size
# 12-hLO inh: qHTS Assay for Inhibitors of 12-hLO (12-human lipoxygenase); Polyunsaturated fatty acid lipoxygenase ALOX12 (Homo sapiens), P18054; purified 12-hLO, xylenol orange hydroperoxide absorbance; Potency, µM (top dose mostly 57.1 µM), inactives show at the top dose activity change, negative = inhibition, actives largely listed as inhibitors; 150,000 compounds, 0.12% hits; AID 1452, 2008; further: potency means the concentration at half of the fitted maximal effect; on the % scale 0 is the no-effect control and ±100 the full control effect; nearly all actives have a fitted effect of over 55% in size
# Target sequence (P18054 whole entry, looked up): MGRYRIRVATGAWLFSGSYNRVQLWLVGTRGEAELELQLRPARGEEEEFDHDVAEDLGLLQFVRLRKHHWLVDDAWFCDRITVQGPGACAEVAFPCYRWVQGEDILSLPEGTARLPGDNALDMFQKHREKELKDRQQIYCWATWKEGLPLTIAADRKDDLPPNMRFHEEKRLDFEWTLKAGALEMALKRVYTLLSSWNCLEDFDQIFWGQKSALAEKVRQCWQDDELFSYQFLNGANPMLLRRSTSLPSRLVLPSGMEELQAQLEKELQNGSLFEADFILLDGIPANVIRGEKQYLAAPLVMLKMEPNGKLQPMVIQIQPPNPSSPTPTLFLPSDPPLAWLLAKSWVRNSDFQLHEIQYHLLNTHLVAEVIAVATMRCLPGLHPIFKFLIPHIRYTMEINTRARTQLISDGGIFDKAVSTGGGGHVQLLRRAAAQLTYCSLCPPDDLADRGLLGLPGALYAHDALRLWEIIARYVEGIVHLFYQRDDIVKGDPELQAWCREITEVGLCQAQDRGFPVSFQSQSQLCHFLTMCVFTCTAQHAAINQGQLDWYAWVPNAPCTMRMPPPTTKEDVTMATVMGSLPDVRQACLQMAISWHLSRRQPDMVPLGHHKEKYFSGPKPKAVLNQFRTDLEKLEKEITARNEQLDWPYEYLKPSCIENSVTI
#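 Hydroperoxide formation by human 12-lipoxygenase from 40 uM arachidonic acid was followed colorimetrically via ferric-xylenol orange complex, using the 573/405 nm absorbance ratio. Enzyme concentration was 150 nM, with 30 min reaction at room temperature.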
# PNC assembly inh: High Content Assay for Compounds that inhibit the Assembly of the Perinucleolar Compartment; activity change (PNC), negative = inhibition, % at 10 µM; 140,000 compounds, 3.1% hits; AID 2417, 2010; PC3M PTB-GFP, PNC prevalence imaging, 16 h; hits give low values;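 active means readout at or below -70, meaning at least 70% loss of cells showing the perinucleolar compartment, a nuclear body marking cancer cells; inconclusive means readout between -30 and a set limit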;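 further: plate controls were DMSO wells for no effect and camptothecin positive control wells for full effect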
#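 Compounds are pinned in duplicate onto adhered PC3M cells stably expressing GFP-tagged PTB and incubated 16 h at 37 C. Cells are then fixed, nuclei stained with Hoechst, and PNC-positive cells counted.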
# HttQ103 aggreg: qHTS Multiplex Assay to Identify Dual Action Probes in a Cell Model of Huntington: Aggregate Formation (GFP); PC12 HttQ103-GFP aggregates, Acumen cytometry, 40 h; 220,000 compounds, 1.1% hits; Potency, µM (titrated, usually from 46.1 µM), inactives show at the highest dose activity change, negative = inhibition, hits mostly inhibitors; further: potency means the concentration at half of the fitted maximal effect; on the % scale 0 is the no-effect control and ±100 the full control effect; nearly all actives have a fitted effect of over 60% in size
#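 Inducible Q103 Huntingtin exon 1–GFP PC12 line, 1500 cells/well in phenol red free DMEM with 5% equine and 5% calf serum. Tebufenozide 100 nM induced expression; compounds titrated; aggregates quantified by cytometry.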
# HTT ATP protect: qHTS Multiplex Assay to Identify Dual Action Probes in a Cell Model of Huntington: Cytoprotection (ATP); AID 1471, 2008; 230,000 compounds, 0.14% hits; PC12 HTT-Q103 induced, cytoprotection, ATP luminescence, 40 h; Potency, µM (highest dose often 56.4 µM), without a hit: cytoprotection (ATP increase), actives largely listed as activators; further: potency means the concentration at half of the fitted maximal effect; % of control where 0% means no effect; nearly all actives have a fitted effect of over 45% in size
#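 ATP quantification (ATPlite) reports survival of PC12 cells in which tebufenozide, 100 nM final, switches on Htt exon 1 with 103 glutamines linked to GFP; compounds are titrated.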
# * = called active by the depositor; ? = inconclusive; . = no result shown; [ ] = remark or other dose. Most compounds without a hit are left out; they make up all but 3.3% or so of the library. Unless noted, the call rests on the fitted dose curve; in most records, active means well fitted curve in the direction sought with a large enough effect; inconclusive means small, poorly fitted or top-dose-only effect, or another doubt; inactive means no such curve, though single readings can be large; an effect the other way counts as inactive or inconclusive.
SMILES,IMPase cell inh,NPSR antagonist,12-hLO inh,PNC assembly inh,HttQ103 aggreg,HTT ATP protect
NC(=O)c1cc[n+](CC2=C(C(=O)O)N3C(=O)[C@@H](NC(=O)[C@@H](c4ccccc4)S(=O)(=O)[O-])[C@H]3SC2)cc1,.,-7%[46.1 µM],.,.,.,.
Cc1ccc(C(C(=O)NC2CCCCC2)N2CCCC2)cc1 (stereo not drawn),?,6%[46.1 µM],-1%,-112*,-2%,7%[10 µM]
CCN1C(=O)CC(N2CCN(c3ccc(Cl)cc3)CC2)C1=O (stereo not drawn),-1,-4%[46.1 µM],0%,24,16%,2%
Cc1ccnc(NS(=O)(=O)c2ccc(NS(=O)(=O)c3ccccc3)cc2)n1,-8,-1%[46.1 µM],12%,-100*,4%,1%[10 µM]
COC(=O)N[C@@H](c1cccc(C)c1)C(C(C)=O)C(=O)OC (stereo partly drawn),.,.,.,.,.,-32%
CCOc1cccc(NC(=O)C2CC(=O)N(CC)C(=Nc3ccc(F)cc3)S2)c1 (stereo not drawn),9,.,.,.,.,.
O=C(Cn1nnc2ccccc2c1=O)N1CCCc2ccccc21,-4,-13%[46.1 µM],-6%,?,-3%,0%
Clc1ccc(CSCCc2ccncc2)cc1Cl,.,.,0%[11.4 µM],.,.,3%[10 µM]
Cc1c(C(=O)O)[nH]c2ccc([N+](=O)[O-])cc12,.,0%,.,.,15%,.
O=C1NC(=O)C(c2ccccc2)(c2ccccc2)N1,0,7%,-8%,?,-10%,?
O=c1c2ccccc2c(-c2ccc(O)cc2)nn1-c1cccc(C(F)(F)F)c1,10,-44%,-11%,-85*,12%,-13%[10 µM]
O=C(N/N=C(\c1ccccc1)c1cccnc1)C(O)(c1ccccc1)c1ccccc1,0,?,-2%,-92*,-12%,-28%
O=C(c1ccco1)N1CCN(C(=O)C(Sc2ccccc2)c2ccccc2)CC1 (stereo not drawn),-3,-9%[46.1 µM],4%,?,10µM*,-8%[0.074 µM]
C=CCn1c(SCC#N)nc2c(c1=O)C(C)(C)Cc1ccccc1-2,9,-24%[46.1 µM],-5%,22,10µM*,-12%[10 µM]
N#C/C(=C\c1cc(Br)c(O)c(Br)c1)c1nc2ccccc2c(=O)[nH]1,-3,.,.,.,.,.
CC(=O)Nc1cccc(NC(=O)c2cc3ccccc3o2)c1,5,-23%[46.1 µM],5%,-27,-9%,-88%[10 µM]
O=C(CSc1nc(-c2ccco2)cc(C(F)(F)F)n1)NN1CCOCC1,.,6%,.,.,.,.
COC(=O)[C@](C)(N)Cc1ccc(O)cc1,3,.,-4%,.,.,-8%[1.9 µM]
COc1cc(NS(=O)(=O)c2ccc(NC(=S)NC(=O)/C=C/c3ccco3)cc2)ncn1,.,10µM*,.,.,?,.
CC(C)(C)C(=O)Oc1ccc(S(=O)(=O)Nc2ccccc2C(=O)NCC(=O)O)cc1,.,.,.,.,0%,3%
CCc1c(C(=O)Nc2cc(C)ccc2OC)[nH]c(C)c1C(C)=O,-7,-15%[46.1 µM],0%,-94*,12%,0%[1.9 µM]
CCN1C(=O)C2C(C1=O)N1C(c3cccs3)C3C(=O)N(CC)C(=O)C3N1C2c1cccs1 (stereo not drawn),-2,-8%[46.1 µM],-1%,16,28µM*,-2%
CCCCCCCCCCCC1=C(O)C(=O)C=C(O)C1=O,25,.,8.9µM*,.,.,?
O=C(O)C1Cc2ccccc2CN1C(=O)c1ccccc1 (stereo not drawn),-4[1.84 µM],-3%[46.1 µM],-1%,-97*,1%,-17%[10 µM]
COC(=O)C1=C(C(=O)OC)SC(=C2C(=S)C(C)(C)N(C(=O)C(C)C)c3ccccc32)S1,9,10µM*,-14%,37,?,10%
SMILES,IMPase cell inh,NPSR antagonist,12-hLO inh,PNC assembly inh,HttQ103 aggreg,HTT ATP protect
O=C(c1cc(C(F)(F)F)cc(C(F)(F)F)c1)N1CCC[C@@]2(CCN(Cc3ccccc3)C2)C1,.,.,-1%,.,.,?
O=C(NN1C(=O)C2C3C=CC(C3)C2C1=O)c1ccncc1 (stereo not drawn),.,12%,2%,-113*,14%,.
Cn1c2ccccc2c2cc(C(=O)NNS(=O)(=O)c3ccc(F)cc3)sc21,-8[1.84 µM],3%[46.1 µM],0%,-88*,-28%,14%[10 µM]
COc1cc2c(cc1OC)CN(c1nc(CN3CCOCC3)nc3sc4c(c13)CCCC4)CC2,-6,-41%,-2%,-6,?,-33%[10 µM]
COC(=O)C(Cc1ccccc1)NC(=O)C(CC(C)C)NC(=O)OC(C)(C)C (stereo not drawn),.,13%,1%,-112*,-15%,26%[10 µM]
Cc1ccccc1CN1CCNC(=O)C1CC(=O)O (stereo not drawn),7,-3%[46.1 µM],-1%,-84*,14%,-8%
COc1ccc(OCC(O)Cn2c(Nc3ccccc3)nc3c2c(=O)n(C)c(=O)n3C)cc1 (stereo not drawn),6,-8%[46.1 µM],1%,-83*,10%,-5%[10 µM]
O=C1NC(=O)c2cc(Nc3ccccc3)c(Nc3ccccc3)cc21,12,13µM*,-4%,.,.,.
O=C(Nc1nc(-c2ccccn2)cs1)c1ccco1,.,-38%,.,.,?,-120%
COc1cccc2c1C(=O)c1c(O)c3c(c(O)c1C2=O)C[C@@](O)(C(=O)CO)C[C@@H]3O[C@H]1C[C@H](N)[C@H](O)[C@H](C)O1,.,?,-3%,-115*,.,-88%
Cc1sc2ncn(CC(=O)NCc3ccccn3)c(=O)c2c1S(=O)(=O)N1CCOCC1,-1,6%[46.1 µM],6%,-100*,-3%,6%[10 µM]
O=C1NC(=O)c2cc(Nc3ccc(F)cc3)c(Nc3ccc(F)cc3)cc21,.,.,-2%[0.00818 µM],.,.,.
Cc1ccc(C(C)C)c(OCc2ccc(C(=O)N/N=C/c3ccc(O)cc3O)cc2)c1,0,-20%,2%,-89*,?,-33%[10 µM]
CC(=O)N1CC(=O)N=C1SCC(=O)Nc1nc(C)c(-c2ccccc2)s1,.,-56%,.,.,0%,-44%
CC1(C)CC(NC(=O)c2ccc3c(c2)OCO3)CC(C)(C)N1,-8,-2%[46.1 µM],-1%,-1,5%,-2%
Cc1ccc(SCc2ccc(C(=O)N3CCCC3)cc2)cc1,.,-22%,.,.,11µM*,-40%
C#CCn1c(=NC(=O)c2ccc(S(=O)(=O)N3CCc4ccccc4C3)cc2)sc2cc(S(N)(=O)=O)ccc21,.,-4%,-1%,-134*,10µM*,-36%[10 µM]
Cc1ccccc1NC1=CC(=O)CC(C)(C)C1,4,-4%[46.1 µM],0%,5,13%,23%[10 µM]
